Shown are actives, neighbours in structure and some others; about 5.4% of the full set was active somewhere.
p53 reactivation – restores transcriptional activity of mutant p53; 320,000 tested, 0.063% active; Potency, µM (highest dose often 92.2 µM), inactives show at the top dose activity change, positive = activation, usual class: activators; AID 504706; H1299 p53-A138V BP100-luciferase reporter, luminescence, 24 h; note: potency is the fitted concentration of half-maximal effect; % of control where 0% means no effect; nearly all actives have a fitted effect of over 45% in size
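p53-null H1299 cells stably carrying temperature-sensitive p53-A138V and a BP100-luciferase reporter were pinned with compounds (4-point, 1:5 series) and held 24 hrs at 37 deg C. Luminescence was read 10 min after detection reagent.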
CtBP-E1A blk – blocks the CtBP interaction with E1A; AlphaScreen GST-E1A/His-CtBP binding, 1536-well; active compounds read low; activity change, % (concentration not given with the values); 340,000 tested, 0.49% active; AID 651724; in the data active = activity change below about -65%; inconclusive = mostly about -30% to -63%; note: % is set by controls: 0 for no effect and ±100 for the full control effect
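Protein mix (5X: 125 nM each GST-E1A, His-CtBP) was incubated with pinned compound 2 h at 37 deg C in dark, in 50 mM Tris pH 8.0 buffer with 300 mM NaCl. Glutathione donor and nickel acceptor beads followed; AlphaScreen signal read after 1 h.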
RORgamma inh – ROR gamma (mouse) transcription inhibition; Drosophila S2 Gal4-RORgamma UAS-luciferase reporter, 20 h; Potency, µM (titrated, usually from 53.6 µM), for the others: at the highest dose activity change, negative = inhibition, actives largely listed as inhibitors; 310,000 tested, 5.4% active; note: potency is the fitted concentration of half-maximal effect; % is set by controls: 0 for no effect and ±100 for the full control effect; nearly all actives have a fitted effect of over 60% in size
Target sequence (P51450 whole entry, looked up, the tested form may be a part): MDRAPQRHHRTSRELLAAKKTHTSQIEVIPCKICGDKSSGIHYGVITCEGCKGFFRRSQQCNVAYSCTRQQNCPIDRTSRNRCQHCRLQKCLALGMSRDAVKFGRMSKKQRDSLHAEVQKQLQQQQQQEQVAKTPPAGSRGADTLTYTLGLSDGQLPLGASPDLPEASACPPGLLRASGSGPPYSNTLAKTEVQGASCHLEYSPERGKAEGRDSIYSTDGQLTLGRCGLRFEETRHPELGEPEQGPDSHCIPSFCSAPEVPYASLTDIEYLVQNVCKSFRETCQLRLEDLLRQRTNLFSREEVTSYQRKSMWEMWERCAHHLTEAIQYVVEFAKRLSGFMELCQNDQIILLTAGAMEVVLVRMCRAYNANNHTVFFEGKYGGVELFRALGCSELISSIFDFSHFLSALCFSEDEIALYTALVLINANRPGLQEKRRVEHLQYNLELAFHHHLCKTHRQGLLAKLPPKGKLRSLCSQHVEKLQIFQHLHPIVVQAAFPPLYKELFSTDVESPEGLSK
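Luciferase reporter read in Schneider cells carrying Gal4-RORγ (mouse) and UAS-Photinus luciferase; cells given compound 1 h before 700 uM copper sulfate induction, then incubated 20 h at ambient temperature.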
Six1-Eya2 inh – inhibitors of human Six1/Eya2 interaction. AlphaScreen GST-Six1/His-Eya2 binding, biochemical; active compounds read low. activity change, % (concentration not given with the values). 360,000 tested, 0.56% active. AID 651725; in the data active = activity change below about -65%; inconclusive = mostly about -30% to -63%; note: % is set by controls: 0 for no effect and ±100 for the full control effect
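Compounds are tested against tagged Six1 and Eya2 proteins bridged by glutathione donor and nickel acceptor beads; after a one-hour incubation at 37 °C without light, AlphaScreen emission is recorded.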
Gal4-VP16 FLuc – Gal4-VP16 reporter inhibition counter-screen; Drosophila S2 Gal4-VP16 UAS-luciferase, luminescence, 20 h; Potency, µM (top dose mostly 53.6 µM), inactives show at the top dose activity, negative = inhibition, most hits filed as inhibitors; 310,000 tested, 3.5% active; AID 2546;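 note: Gal4-VP16 expression switched on by copper sulfate through the metallothionein promoter; potency is the fitted concentration of half-maximal effect; % is set by controls: 0 for no effect and ±100 for the full control effect; nearly all actives have a fitted effect of over 50% in size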
Active calls of the source: *; ? = inconclusive; . = no result shown; [ ] = remark or other dose. Unless noted, calls come from the whole dose curve; as a rule, active = well fitted curve in the direction sought with a large enough effect; inconclusive = small, poorly fitted or top-dose-only effect, or another doubt; inactive = no such curve, though single readings can be large; an effect the other way counts as inactive or inconclusive.

SMILES	p53 reactivation	CtBP-E1A blk	RORgamma inh	Six1-Eya2 inh	Gal4-VP16 FLuc
COc1ccc(/C=C/C(=O)c2cccs2)c(OC)c1	.	.	12.6µM*	.	35.5µM*
c1ccc(-c2nc(NCc3cccnc3)c3ccccc3n2)cc1	-7.7%	-18.2	8.7%	-14.7	-10.1%
CCCCOc1ccc(/C=C/C2=CC(C)(C)NC(=S)N2)cc1OCC	2.7%	-20.0	0.794µM*	-10.4	1.78µM*
Cc1cc(C)nc(-n2nc(C)c(Sc3ccc(F)cc3)c2N)n1	?	2.7	2.24µM*	-2.3	3.98µM*
Cc1ccc(/C=N/NC(=O)c2ccc(C(=O)N/N=C/c3ccc(C)s3)o2)s1	-0.1%	-5.2	8.91µM*	-3.6	-20.7%
O=C(O)c1cccc(N2C(=O)C3C4C=CC(C4=C(c4ccccc4)c4ccccc4)C3C2=O)c1 (stereo not drawn)	-3.4%	.	?	3.0	2.6%
O=C(COC(=O)COc1ccc(Cl)cc1Cl)NC1CCCC1	3.2%	2.8	.	3.1	.
Cc1ccc(C)c(-n2cc[nH]c2=S)c1	-18.5%	3.7	11.2µM*	8.2	?
Cc1c(-c2n[nH]c(=S)n2-c2ccc(C(F)(F)F)cc2)nnn1-c1ccccc1	-7.4%	4.6	5.62µM*	1.0	?
COCCCN1C(=O)C(CC(=O)NCCN2CCOCC2)CC(C(=O)N(C)C)=C1C (stereo not drawn)	.	9.3	.	7.6	.
S=C(NCCNC(=S)Nc1ccccc1)Nc1ccccc1	.	.	-37.4%[1.91 µM]	-1.7	-0.2%
Cc1c(C(=O)N/N=C/c2ccccc2)[nH]c2ccc(Cl)cc12	?	.	17.8µM*	-1.2	?
CCOC(=O)Cc1csc(N/N=C/c2cccc([N+](=O)[O-])c2)n1	0.4%	-7.8	?	-1.7	-21.7%
CCCNc1nc2c(c(=O)n(C)c(=O)n2C)n1CCCc1ccccc1	.	0.0	?	-6.7	-29.0%
COc1cccc(/C=N/NC(=O)c2c(-c3ccccc3)noc2C)c1O	4.3%	-91.4*	0.355µM*	-89.6*	2µM*
CNc1nc(C)cc(C)c1S(=O)(=O)c1ccc(Cl)cc1	-3.5%	5.6	?	9.8	-10.9%
Cc1ccn(-c2ccc(NC(=O)c3cccs3)cc2)n1	?	-4.4	-27.9%	-7.5	-9.9%
CCOC(=O)NC(N(O)c1cccc(Cl)c1)C(Cl)(Cl)Cl (stereo not drawn)	1.2%	-1.8	5.01µM*	2.4	8.2%
COC(=O)Cc1ccc(NC(=S)NCCO)cc1	-1.0%	4.0	-14.0%	-2.2	-14.9%
O=S(=O)(NC1CCSc2ccccc21)c1ccc(Cl)nc1 (stereo not drawn)	3.6%	-9.3	12.4%	-2.7	21.5%
CC1=NN(C(=O)c2ccccc2F)C(O)(c2ccc(Cl)cc2)C1 (stereo not drawn)	-36.3%	-7.7	5.62µM*	0.6	6.31µM*
CN(N=Nc1nc[nH]c1C(=O)NN)C1CCCCC1	.	9.1	.	-27.8	.
Cc1cccc(C(=O)NC(=S)NNC(=O)COc2c(C)cccc2C)c1	5.6%	-1.1	12.6µM*	1.0	?
CC(=O)C(Sc1nc(N2CCOCC2)nc(N2CCOCC2)n1)C(=O)Nc1ccccc1 (stereo not drawn)	-1.1%	27.9	0.891µM*	19.8	?
CN(CC(=O)Nc1cccc(F)c1)C(=O)/C=C/c1cn(Cc2ccccc2)nc1-c1cccnc1	-4.6%	3.0	.	-16.3	.
SMILES	p53 reactivation	CtBP-E1A blk	RORgamma inh	Six1-Eya2 inh	Gal4-VP16 FLuc
CCOC(=O)C(C)Sc1nc(-c2ccccn2)ncc1OC (stereo not drawn)	0.8%	.	7.08µM*	-91.1*	?
O=C(NCc1cccnc1)c1ccc(Br)o1	-3.8%	6.8	.	-4.2	.
N#Cc1ccccc1OCC(=O)Nc1nc(-c2ccccn2)cs1	.	?	.	-82.6*	.
C[C@@H](C[C@@H](O)[C@H](O)C(C)(C)O)[C@@H]1CC[C@]2(C)C3=CC[C@H]4C(C)(C)C(=O)CC[C@]4(C)[C@H]3CC[C@@]12C	-5.0%	.	4.47µM*	-8.8	?
N#CCCN1CCN(Cc2cc(-c3ccccc3)ccc2O)CC1	-8.1%	-8.5	16.3%	-11.7	4.4%
N=C(N1CCCc2ccccc21)N1CCCc2ccccc21	.	3.2	.	-2.3	.
O=C(N/N=C/c1ccc(OCc2ccccc2)cc1)c1ccncc1	2.4%	.	12.6µM*	-1.8	-17.5%
c1ccc(-n2nnc3c(N4CCOCC4)ncnc32)cc1	1.5%	-4.3	8.91µM*	-2.4	?
CCOC(=O)c1sc(NCCNc2nc(C)c(C(=O)OCC)s2)nc1C	-6.9%	5.5	-1.9%	1.7	-8.7%
COc1cccc(/C=N/NC(=O)c2cc3c(OC)cccc3[nH]2)c1O	9.3%	-23.6	0.794µM*	-29.5	2.24µM*
Cc1ccc(S(=O)(=O)NN=C2C3CC4CC(C3)CC2C4)cc1[N+](=O)[O-]	-6.8%	2.2	-7.4%	2.1	-10.0%
O=C(O)c1ccccc1C(=O)NC1CCN(c2nccc(C(F)(F)F)n2)CC1	-6.9%	7.0	-0.2%	0.0	6.9%
CCOc1ccc(NC(=O)NN2C(C)CCCC2C)cc1 (stereo not drawn)	-0.4%	-0.4	8.8%	-0.8	-0.1%
Cc1occc1C(=O)Nc1ccc2c(c1)OCCO2	14.8%	3.6	8.91µM*	-1.3	?
CC1CCN(S(=O)(=O)c2ccc(NC(=S)NC(=O)c3ccc(Cl)cc3)cc2)CC1	-0.2%	8.3	2µM*	0.1	3.98µM*
CC(NC(=O)Cc1ccc(S(=O)(=O)N2CCOCC2)s1)c1ccc(Cl)c(Cl)c1 (stereo not drawn)	-9.4%	9.6	.	2.9	.
COc1ccccc1NC(=O)c1cccc2c(Br)cccc12	.	.	-15.7%	14.9	3.6%
CCN(CC(=O)NCc1cccs1)C(=O)c1ccc(S(=O)(=O)Nc2ccccc2Cl)cc1	-4.6%	-11.8	.	4.9	.
CCc1nn(CC(=O)NCCC2=CCCCC2)c(=O)c2cc3cc(F)ccc3n12	-0.9%	7.3	-13.2%	4.4	-2.4%
O=C1c2oc3ccc(Cl)cc3c(=O)c2C(c2ccccn2)N1CCCN1CCOCC1 (stereo not drawn)	-7.6%	-11.7	22.4µM*	-6.4	?
CN1/C(=C\C=N\NC(=O)c2cccnc2)C(C)(C)c2ccccc21	10.6%	-6.2	0.501µM*	33.6	0.891µM*
S=C(NCCOCCOCCNC(=S)Nc1ccccc1)Nc1ccccc1	-3.2%	1.0	5.01µM*	7.2	?
COc1ccc(N/C=C(\C#N)S(=O)(=O)c2ccc(Cl)cc2)c(OC)c1	-1.8%	7.0	17.2%	-8.4	-0.1%
Oc1cc2ccccc2cc1-c1n[nH]c(=S)o1	25.9%	-8.8	-34.5%	-11.9	-1.3%
Cc1cc(C)nc(N/N=C/c2ccc(N3CCOCC3)cc2)n1	-0.2%	33.8	-44.7%	2.4	-11.7%
Cc1c(CCC(=O)NCC(=O)NCC(=O)O)c(=O)oc2cc3oc4c(c3cc12)CCCC4	-10.9%	8.3	-24.4%	-1.9	-12.1%
O=C(NC(=S)N1CCCc2ccccc21)c1ccccc1	13.7%	-15.8	-31.3%	-20.5	2.1%
